Measurements reported in PubChem BioAssay.
The source made the active and inactive calls. Unless noted, the rule behind the calls is not given here.

Columns and labels:
[1] = tested on: XIP peptide (Xip251-270) binding; test: XIP fragment 251-270 binding compounds – biochemical, small-molecule microarray, fluorescence 635/667 nm, 0.1 µg/mL protein, primary screen (AID 1182); details: fluorescent protein binding, 635 nm, higher = more signal, called active from +8 up or from −8 down
XIP peptide (Xip251-270) = test: compounds binding XIP fragment 251-270 – biochemical, small-molecule microarray, fluorescence 635/667 nm, 0.5 µg/mL protein, primary screen (AID 1183); details: fluorescence 635 nm, higher = more signal
[2] = blood-stage malaria parasite viability loss – strain 3D7, DAPI fluorescence, 100 nL, primary screen (AID 1184);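 note: parasites grown inside human red blood cells in medium with human serum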; details: P. falciparum 3D7 growth, 3 d, higher = more signal
[3] = biological target: Homeobox protein Hox-A13 (Mus musculus) (UniProt Q62424); test: disruptors of Hoxa13 oligonucleotide interaction – biochemical, fluorescence polarization, labeled oligonucleotide, primary screen (AID 1185); details: Hoxa13:DNA binding, 15 min, higher = more signal, called active from +8 up or from −8 down
Chain of Homeobox protein Hox-A13 (Mus musculus) (Q62424 whole entry, looked up): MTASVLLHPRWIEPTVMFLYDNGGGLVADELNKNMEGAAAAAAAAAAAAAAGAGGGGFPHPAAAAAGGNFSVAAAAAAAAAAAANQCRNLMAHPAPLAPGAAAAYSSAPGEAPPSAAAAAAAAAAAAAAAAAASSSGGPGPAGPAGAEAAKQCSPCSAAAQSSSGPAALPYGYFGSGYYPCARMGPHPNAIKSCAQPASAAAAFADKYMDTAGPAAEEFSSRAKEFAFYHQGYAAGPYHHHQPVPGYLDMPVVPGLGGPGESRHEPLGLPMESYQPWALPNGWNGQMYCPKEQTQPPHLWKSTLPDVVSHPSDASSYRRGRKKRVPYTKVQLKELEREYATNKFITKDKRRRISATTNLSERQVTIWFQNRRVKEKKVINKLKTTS

[4] = blockers of DNA damage checkpoint Chk1 activation – imaging, HeLa, hydroxyurea, phospho-Chk1 antibody, percent positive cells, primary screen (AID 1186); details: hydroxyurea-induced phospho-Chk1 immunofluorescence imaging, higher = more signal
[5] = blockers of DNA damage checkpoint Chk1 activation – imaging, HeLa, hydroxyurea, phospho-Chk1 nuclear intensity, primary screen (AID 1187); details: hydroxyurea-induced phospho-Chk1 immunofluorescence imaging, higher = more signal

CC(C)[Si](C#Cc1ccc(Oc2ccccc2)cc1)(O[Si](C#Cc1ccc(Oc2ccccc2)cc1)(C(C)C)C(C)C)C(C)C
composite z-score [1]: 0.467 (inactive) | composite z-score (XIP peptide (Xip251-270)): -0.0968 | z-score [2]: -1.37 | z-score [3]: -2.37 (inactive) | z-score [4]: -1.01 (inactive) | z-score [5]: -0.556 (inactive)

O=C(NCCN1CCOCC1)C1N=C(c2ccc(OCCCO)cc2)N(c2ccccc2)O1 (configuration not stated)
composite z-score [1]: 2.46 (inactive) | composite z-score (XIP peptide (Xip251-270)): 0.738 | z-score [2]: -0.122 | z-score [3]: -1.6 (inactive) | z-score [4]: -0.227 (inactive) | z-score [5]: -0.0873 (inactive)

CCC(CC)C(O)C1C=CC2C(=O)NC(=O)C2N1Nc1ccccn1 (configuration not stated)
composite z-score [1]: -0.471 (inactive) | composite z-score (XIP peptide (Xip251-270)): 0.579 | z-score [2]: -0.3 | z-score [3]: -0.375 (inactive) | z-score [4]: 0.933 (inactive) | z-score [5]: 0.481 (inactive)

CN1C(=O)C2C=CC(C(O)C#Cc3ccccc3)N(N3CCCCC3)C2C1=O (configuration not stated)
composite z-score [1]: 1.34 (inactive) | composite z-score (XIP peptide (Xip251-270)): 0.84 | z-score [2]: -0.254 | z-score [3]: -4.72 (inactive) | z-score [4]: -0.699 (inactive) | z-score [5]: -0.674 (inactive)

COC(=O)[C@]1(CCC(=O)OC(C)(C)C)N=C(c2ccc(OCCCO)cc2)O[C@@H]1c1ccccc1CN=[N+]=[N-]
composite z-score [1]: 1.52 (inactive) | composite z-score (XIP peptide (Xip251-270)): 0.767 | z-score [2]: -2.03 | z-score [3]: -0.506 (inactive) | z-score [4]: 0.121 (inactive) | z-score [5]: -0.0667 (inactive)

CCCC[C@@H]1C[C@H]1[C@@H](NC(=O)c1ccccc1)c1ccc(C(=O)OC)cc1
composite z-score [1]: -0.0225 (inactive) | composite z-score (XIP peptide (Xip251-270)): 0.221 | z-score [2]: -0.0079 | z-score [3]: -3.64 (inactive) | z-score [4]: 0.665 (inactive) | z-score [5]: 0.454 (inactive)

C=C(COC)/C(=C/C[C@@H](OC(C)=O)c1ccc(OCCO)cc1)c1cnc2ccccc2c1
composite z-score [1]: -0.263 (inactive) | composite z-score (XIP peptide (Xip251-270)): 0.554 | z-score [2]: -3.23 | z-score [3]: -6.01 (inactive) | z-score [4]: 0.136 (inactive) | z-score [5]: -0.201 (inactive)

C=CCC(OC(C)=O)[C@@H]1[C@@H](N(Cc2ccc(-c3ccccc3)cc2)C(=O)c2ccc(-c3ccccc3)cc2)c2cc(OCCCO)ccc2N1C(=O)Cc1ccc2ccccc2c1 (some centres not stated)
composite z-score [1]: -0.313 (inactive) | composite z-score (XIP peptide (Xip251-270)): -0.241 | z-score [2]: 0.799 | z-score [3]: -1.05 (inactive) | z-score [4]: 0.321 (inactive) | z-score [5]: 0.392 (inactive)

C=CCNC(=O)[C@@H]1[C@H]2C(=O)O[C@H](c3ccccc3)[C@H](c3ccccc3)N2[C@H](c2ccc(O)cc2)[C@@]12C(=O)N(C(=O)OCCOC)c1ccc(C#CCNC(N)=O)cc12
composite z-score [1]: 0.963 (inactive) | composite z-score (XIP peptide (Xip251-270)): 0.787 | z-score [2]: 0.251 | z-score [3]: -2.11 (inactive) | z-score [4]: -0.26 (inactive) | z-score [5]: -0.436 (inactive)

NC(=O)NCC#Cc1ccc2c(c1)[C@]1(C(=O)N2)[C@H](C(N)=O)[C@H]2C(=O)O[C@H](c3ccccc3)[C@H](c3ccccc3)N2[C@@H]1c1ccc(O)cc1
composite z-score [1]: 1.49 (inactive) | composite z-score (XIP peptide (Xip251-270)): 0.109 | z-score [2]: -0.19 | z-score [3]: -5.36 (inactive) | z-score [4]: 0.0619 (inactive) | z-score [5]: 0.044 (inactive)

C=CC[C@@]12N=C(c3ccc(OCCCO)cc3)O[C@@H]1c1ccccc1N(C)C2=O
composite z-score [1]: 0.535 (inactive) | composite z-score (XIP peptide (Xip251-270)): 0.759 | z-score [2]: -1.9 | z-score [3]: -4.57 (inactive) | z-score [4]: 0.221 (inactive) | z-score [5]: 0.444 (inactive)

CO[C@H]1O[C@H](CO)[C@@H](OC(=O)Nc2cccc(F)c2)[C@H](OC(=O)Nc2ccccc2)[C@@H]1OC(=O)Nc1ccccc1
composite z-score [1]: 1.23 (inactive) | composite z-score (XIP peptide (Xip251-270)): 0.82 | z-score [2]: -1.26 | z-score [3]: -6.57 (inactive) | z-score [4]: 0.108 (inactive) | z-score [5]: 0.358 (inactive)

Cc1ccc(S[C@]2(C(=O)NCCCN(C)C)CC(=O)N(Cc3cc(C(F)(F)F)cc(C(F)(F)F)c3)[C@@H]2c2ccc(CO)cc2)cc1
composite z-score [1]: -0.497 (inactive) | composite z-score (XIP peptide (Xip251-270)): -0.583 | z-score [2]: 0.798 | z-score [3]: -2.68 (inactive) | z-score [4]: 0.112 (inactive) | z-score [5]: -0.331 (inactive)

CN(C)CCCC[C@@H]1NC(=O)[C@H]2C[C@@H](C(=O)NCCCCCCN)[C@@H](c3ccc(O)cc3)N2C1=O
composite z-score [1]: 1.38 (inactive) | composite z-score (XIP peptide (Xip251-270)): 0.785 | z-score [2]: -0.135 | z-score [3]: -1.16 (inactive) | z-score [4]: 0.323 (inactive) | z-score [5]: 0.362 (inactive)

CO[C@H]1O[C@H](CO)[C@@H](OC(=O)Nc2ccccc2)[C@H](OC(=O)Nc2ccccc2)[C@@H]1OC(=O)Nc1ccccc1
composite z-score [1]: 0.228 (inactive) | composite z-score (XIP peptide (Xip251-270)): 0.642 | z-score [2]: -1.43 | z-score [3]: -6.12 (inactive) | z-score [4]: 0.0303 (inactive) | z-score [5]: 0.502 (inactive)

COC(=O)[C@@]1(Cc2ccc(OC)cc2)[C@H]2c3cc(C(=O)N(C)C)n(C)c3C[C@H]2CN1C(=O)c1ccccc1
composite z-score [1]: -0.0515 (inactive) | composite z-score (XIP peptide (Xip251-270)): 0.764 | z-score [2]: -1.4 | z-score [3]: -3.49 (inactive) | z-score [4]: -0.0095 (inactive) | z-score [5]: 0.0799 (inactive)

COCCOC(=O)N1C(=O)[C@@]2(c3cc(C#CCCO)ccc31)[C@H](C(N)=O)[C@H]1C(=O)O[C@H](c3ccccc3)[C@H](c3ccccc3)N1[C@@H]2c1ccc(O)cc1
composite z-score [1]: -0.13 (inactive) | composite z-score (XIP peptide (Xip251-270)): -0.452 | z-score [2]: 2.08 | z-score [3]: -4.08 (inactive) | z-score [4]: 0.0513 (inactive) | z-score [5]: -0.0312 (inactive)

CC#CC(=O)Oc1ccccc1C=CC(=O)OCC
composite z-score [1]: 0.0524 (inactive) | composite z-score (XIP peptide (Xip251-270)): 0.106 | z-score [2]: -0.418 | z-score [3]: -2.38 (inactive) | z-score [4]: 0.367 (inactive) | z-score [5]: 0.195 (inactive)

Cc1ccc(S[C@]2(C(=O)NC3CC3)CC(=O)N(Cc3ccccc3)[C@@H]2c2ccc(CO)cc2I)cc1
composite z-score [1]: 0.135 (inactive) | composite z-score (XIP peptide (Xip251-270)): 0.387 | z-score [2]: -0.0873 | z-score [3]: -2.79 (inactive) | z-score [4]: 0.327 (inactive) | z-score [5]: 0.794 (inactive)

COCCOC(=O)N1C(=O)[C@@]2(c3cc(C#CC4(O)CCCCCC4)ccc31)[C@H](c1ccccc1OCCO)N1[C@H](c3ccccc3)[C@H](c3ccccc3)OC(=O)[C@H]1[C@@H]2C(=O)N1CCN(c2ncccn2)CC1
composite z-score [1]: -0.0186 (inactive) | composite z-score (XIP peptide (Xip251-270)): 0.744 | z-score [2]: -2.23 | z-score [3]: -0.571 (inactive) | z-score [4]: -0.353 (inactive) | z-score [5]: -0.189 (inactive)

O=C1C[C@@](C(=O)NC2CC2)(c2ccc([N+](=O)[O-])cc2)[C@@H](c2ccc(CO)cc2I)N1C1CCCCC1
composite z-score [1]: 0.0057 (inactive) | composite z-score (XIP peptide (Xip251-270)): 0.693 | z-score [2]: -1.28 | z-score [3]: -4.72 (inactive) | z-score [4]: -0.254 (inactive) | z-score [5]: -0.233 (inactive)

CO[C@H]1O[C@H](CO)[C@@H](OC(=O)Nc2ccc(C(F)(F)F)cc2)[C@H](OC(=O)Nc2ccc3c(c2)OCO3)[C@@H]1OC(=O)Nc1ccc2c(c1)OCO2
composite z-score [1]: 1.42 (inactive) | composite z-score (XIP peptide (Xip251-270)): 0.901 | z-score [2]: -2.09 | z-score [3]: -5.46 (inactive) | z-score [4]: -0.328 (inactive) | z-score [5]: -0.0864 (inactive)

COC(=O)[C@@]1(CCC(=O)OC(C)(C)C)N=C(c2ccc(OCCCO)cc2)O[C@H]1c1ccccc1N=[N+]=[N-]
composite z-score [1]: 1.35 (inactive) | composite z-score (XIP peptide (Xip251-270)): 0.664 | z-score [2]: -2.33 | z-score [3]: -2.14 (inactive) | z-score [4]: 0.114 (inactive) | z-score [5]: -0.229 (inactive)

NC(=O)[C@@H]1[C@H]2C(=O)O[C@H](c3ccccc3)[C@H](c3ccccc3)N2[C@H](c2ccc(O)cc2)[C@@]12C(=O)Nc1ccccc12
composite z-score [1]: 0.138 (inactive) | composite z-score (XIP peptide (Xip251-270)): 0.507 | z-score [2]: -1.28 | z-score [3]: -5.09 (inactive) | z-score [4]: -0.0838 (inactive) | z-score [5]: -0.0447 (inactive)

CN(C)CCCCCCNC(=O)[C@H]1C[C@H]2C(=O)N[C@@H](CCCCN)C(=O)N2[C@H]1c1cccc(OCCO)c1
composite z-score [1]: 0.867 (inactive) | composite z-score (XIP peptide (Xip251-270)): 0.727 | z-score [2]: 1.05 | z-score [3]: -2.01 (inactive) | z-score [4]: -0.198 (inactive) | z-score [5]: -0.0886 (inactive)

CCCC[C@@H]1C[C@H]1[C@@H](NC(=O)c1ccco1)c1ccccc1C(F)(F)F
composite z-score [1]: 0.259 (inactive) | composite z-score (XIP peptide (Xip251-270)): -0.623 | z-score [2]: -0.7 | z-score [3]: 2.24 (inactive) | z-score [4]: 0.445 (inactive) | z-score [5]: -0.353 (inactive)

COC(=O)[C@@]1(Cc2ccc(OC)cc2)[C@H]2c3cc(C(=O)N(C)C)n(CCc4ccccn4)c3C[C@H]2CN1C(=O)c1ccccc1
composite z-score [1]: -0.312 (inactive) | composite z-score (XIP peptide (Xip251-270)): -0.7 | z-score [2]: -1.52 | z-score [3]: -2.39 (inactive) | z-score [4]: 0.808 (inactive) | z-score [5]: 0.0643 (inactive)
